# Reference: PubChem BioAssay
# Where “and” joins values, the source holds several entries; their conditions need not be identical. Equal entries are not always repeated. For part of these data: Entries with a potency or affinity are not part of this list. Calls of active or inactive are those of the source.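 How the source made its calls, unless noted: active means thallium flux through the channel raised or lowered by more than 3 SD from vehicle-only wells, actives on both sides; inactive means the rest.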
# Tests used:
# [1] = polyglutamine-triggered caspase-3 activation inhibitors, cell-based (AID 1583); conditions: polyglutamine-induced caspase-3 activation, cell assay; stronger effect = higher value;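 tested at 10 µM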
# [2] = suppressors of polyQ aggregation in yeast, 75Q-TubU reporter (AID 1593); conditions: Yeast 75Q polyglutamine aggregation reporter
# [3] = rescue of polyQ-huntingtin neuronal dysfunction in worms, whole organism, C. elegans mechanosensory neurons, N-terminal huntingtin (AID 1599); conditions: touch response, stronger effect = higher value
# [4] = inhibitors of mitochondrial cytochrome c release, biochemical, purified mitochondria (AID 1603); conditions: stronger effect = lower value;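 further: mouse liver mitochondria challenged with calcium chloride; signal normalized to the plate average as 100%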
# [5] = inhibitors of polyQ protein aggregation (AID 1604); conditions: polyglutamine-induced protein aggregation inhibition assay; stronger effect = higher value; tested at 2.5 µM
# [6] = enhancers of glutamate uptake in motor neurons, MN-1 cell line (AID 1612); conditions: MN-1 motor neuron cells, stronger effect = higher value;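 further: tested at 1 µM final; 0% = mean of DMSO vehicle wells on each plate; positive means more glutamate uptake than control and negative means less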
# [7] = suppressors of polyglutamine aggregation in yeast, 75Q-TubH (AID 1616); conditions: S. cerevisiae 75Q-TubH polyglutamine aggregation suppression; stronger effect = higher value
# [8] = hESC survival regulators, cell-based (AID 493140; call rule not given here;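 further: cells exposed to compounds for four days before counting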); conditions: human embryonic stem cell survival screen; stronger effect = higher value
# [9] = Cy5 fluorescence interference with SSB-bound oligo, artefact control for HCV NS3 helicase inhibitor project, biochemical, NIH Clinical Collection, E. coli SSB (AID 743268; call rule not given here)
# [10] = modulation of C. elegans fzo-1 (AID 1259413; call rule not given here;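 further: fzo-1 mutant C. elegans worms in liquid wells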); conditions: C. elegans fzo-1 modulator screen, mean read-out; stronger effect = higher value
# [11] = viability rescue of complex I mutant cybrids, primary screen, cell-based, galactose medium, ATP luminescence (AID 1645843;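 active means z-score of at least 1.8 in each of two replicates, scored against plate mean and spread of sample wells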;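 further: positive z means more ATP and so rescue of galactose-driven cybrid death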); conditions: complex I mutant cybrid cells, 72 h, stronger effect = higher value
# F380Y/beta1 = assay: modulators of BK channel variants, profiling panel, selectivity assay, cell-based, U2OS BacMam, thallium flux, beta subunits (AID 1259406); conditions: at 30 µM;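 further: initial slope of Thallos dye fluorescence rise after thallium is added; log ratio against the mean of 0.3% DMSO vehicle wells on the same plate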
# F380Y/beta4 = assay: as above; conditions: at 30 µM
# R275C = assay: as above; conditions: at 30 µM
# R275C/beta1 = assay: as above; conditions: at 30 µM
# R275C/beta2Delta = assay: as above; conditions: at 30 µM
# R275C/beta4 = assay: as above; conditions: at 30 µM
# R275C/Slo1WT/beta2 = assay: as above; conditions: at 30 µM
# [12] = liver-stage malaria parasite growth inhibition, primary screen, cell-based, HepG2, luciferase luminescence, HepG2 viability (AID 624349; in the data active means parasite load remaining mostly below about 12%, no sharp cut-off; inactive means mostly above about 10%;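 further: 100% = mean of DMSO negative control wells on the same plate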); conditions: P. berghei liver stage in HepG2, luciferase luminescence, concentration not given here; parasite load remaining: stronger effect = lower value; viability: measured here: HepG2 viability without parasites
smiles,measurement,setting,value
Cc1cccc(CN2CCN(C(c3ccccc3)c3ccc(Cl)cc3)CC2)c1 (stereo not given),inhibition,[1],7.71%
same,score,[2],1.9
same,rescue above control,[3],1.73
same,cytochrome c release ratio,[4],0.33
same,inhibition of aggregation,[5],63.4%
same,glutamate uptake change,[6],17.6%
same,aggregation suppression score,[7],1.86
same,survival,[8],3.33 (inactive)
same,fluorescence ratio,[9],0.1 (active)
same,mean signal,[10],222 (inactive)
same,z-score,[11],-1.5 (inactive)
same,log fold change Tl+ flux,F380Y/beta1,-0.208 (active)
same,log fold change Tl+ flux,F380Y/beta4,-0.141 (active)
same,log fold change Tl+ flux,R275C,0.00971 (inactive)
same,log fold change Tl+ flux,R275C/beta1,-0.0498 (inactive)
same,log fold change Tl+ flux,R275C/beta2Delta,0.0052 (inactive)
same,log fold change Tl+ flux,R275C/beta4,-0.091 (inactive)
same,log fold change Tl+ flux,R275C/Slo1WT/beta2,-0.00698 (inactive)
CC1=C(C(=O)O)N2C(=O)[C@@H](NC(=O)[C@H](N)c3ccccc3)[C@H]2SC1,survival,[8],10.4 (inactive)
same,parasite load remaining,[12],125% (inactive) and 69.1% (inactive) and 137% (inactive)
same,viability,[12],119% and 79.9% and 115%
same,fluorescence ratio,[9],1.01 (inactive)
same,mean signal,[10],265 (inactive)
same,log fold change Tl+ flux,F380Y/beta1,-0.0395 (inactive)
same,log fold change Tl+ flux,F380Y/beta4,-0.0677 (inactive)
same,log fold change Tl+ flux,R275C,-0.0778 (inactive)
same,log fold change Tl+ flux,R275C/beta1,-0.0268 (inactive)
same,log fold change Tl+ flux,R275C/beta2Delta,-0.026 (inactive)
same,log fold change Tl+ flux,R275C/beta4,-0.0153 (inactive)
same,log fold change Tl+ flux,R275C/Slo1WT/beta2,-0.0484 (inactive)
C[C@]12C=CC(=O)C=C1CC[C@@H]1[C@@H]2C(=O)C[C@@]2(C)[C@H]1CC[C@]2(O)C(=O)CO,survival,[8],15.9 (inactive)
same,fluorescence ratio,[9],0.107 (active)
same,z-score,[11],0.315 (inactive) and 0.45 (inactive)
same,log fold change Tl+ flux,F380Y/beta1,0.00863 (inactive)
same,log fold change Tl+ flux,F380Y/beta4,0.000343 (inactive)
same,log fold change Tl+ flux,R275C,-0.0236 (inactive)
same,log fold change Tl+ flux,R275C/beta1,-0.0318 (inactive)
same,log fold change Tl+ flux,R275C/beta2Delta,0.028 (inactive)
same,log fold change Tl+ flux,R275C/beta4,-0.00291 (inactive)
same,log fold change Tl+ flux,R275C/Slo1WT/beta2,-0.00226 (inactive)
COc1cc(NC(C)CCCN)c2ncccc2c1 (stereo not given),inhibition,[1],18.8%
same,score,[2],1.79
same,rescue above control,[3],0
same,cytochrome c release ratio,[4],0.68
same,inhibition of aggregation,[5],78.1%
same,glutamate uptake change,[6],-1.37%
same,aggregation suppression score,[7],1.22
same,survival,[8],5.33 (inactive)
same,fluorescence ratio,[9],0.96 (inactive)
same,mean signal,[10],225 (inactive)
same,z-score,[11],-1.43 (inactive) and -2.4 (inactive)
same,log fold change Tl+ flux,F380Y/beta1,-0.102 (inactive)
same,log fold change Tl+ flux,F380Y/beta4,-0.0853 (inactive)
same,log fold change Tl+ flux,R275C,-0.164 (active)
same,log fold change Tl+ flux,R275C/beta1,0.0817 (inactive)
same,log fold change Tl+ flux,R275C/beta2Delta,0.0117 (inactive)
same,log fold change Tl+ flux,R275C/beta4,0.0128 (inactive)
same,log fold change Tl+ flux,R275C/Slo1WT/beta2,-0.0635 (inactive)
CCCSc1ccc2nc(NC(=O)OC)[nH]c2c1,inhibition,[1],25.8%
same,score,[2],0.16
same,rescue above control,[3],-16.6
same,cytochrome c release ratio,[4],0.88
same,inhibition of aggregation,[5],11.8%
same,glutamate uptake change,[6],21.4%
same,aggregation suppression score,[7],0.174
same,survival,[8],0.917 (inactive)
same,fluorescence ratio,[9],1.01 (inactive)
same,mean signal,[10],254 (inactive)
same,z-score,[11],0.56 (inactive) and -0.955 (inactive)
same,log fold change Tl+ flux,F380Y/beta1,-0.0515 (inactive)
same,log fold change Tl+ flux,F380Y/beta4,-0.0654 (inactive)
same,log fold change Tl+ flux,R275C,0.0372 (inactive)
same,log fold change Tl+ flux,R275C/beta1,0.0301 (inactive)
same,log fold change Tl+ flux,R275C/beta2Delta,0.0234 (inactive)
same,log fold change Tl+ flux,R275C/beta4,-0.0656 (inactive)
same,log fold change Tl+ flux,R275C/Slo1WT/beta2,-0.017 (inactive)
Cc1cccc(Nc2ccccc2C(=O)O)c1C,inhibition,[1],14.9%
same,score,[2],0.19
same,rescue above control,[3],14.6
same,cytochrome c release ratio,[4],1
same,inhibition of aggregation,[5],32.9%
same,glutamate uptake change,[6],-12.3%
same,aggregation suppression score,[7],0.495
same,survival,[8],12.2 (inactive)
same,fluorescence ratio,[9],1 (inactive)
same,mean signal,[10],235 (inactive)
same,z-score,[11],0.385 (inactive) and 1.06 (inactive)
same,log fold change Tl+ flux,F380Y/beta1,0.147 (active)
same,log fold change Tl+ flux,F380Y/beta4,0.146 (active)
same,log fold change Tl+ flux,R275C,0.009 (inactive)
same,log fold change Tl+ flux,R275C/beta1,0.182 (active)
same,log fold change Tl+ flux,R275C/beta2Delta,0.117 (active)
same,log fold change Tl+ flux,R275C/beta4,0.0837 (inactive)
same,log fold change Tl+ flux,R275C/Slo1WT/beta2,0.00462 (inactive)
CCCN(CCC)S(=O)(=O)c1ccc(C(=O)O)cc1,inhibition,[1],2.2%
same,score,[2],0.68
same,rescue above control,[3],9.13
same,cytochrome c release ratio,[4],1.07
same,inhibition of aggregation,[5],52.4%
same,glutamate uptake change,[6],-14.7%
same,aggregation suppression score,[7],0.579
same,survival,[8],6.25 (inactive)
same,fluorescence ratio,[9],1.02 (inactive)
same,mean signal,[10],252 (inactive)
same,z-score,[11],0.145 (inactive)
same,log fold change Tl+ flux,F380Y/beta1,-0.02 (inactive)
same,log fold change Tl+ flux,F380Y/beta4,-0.0299 (inactive)
same,log fold change Tl+ flux,R275C,-0.00526 (inactive)
same,log fold change Tl+ flux,R275C/beta1,-0.0021 (inactive)
same,log fold change Tl+ flux,R275C/beta2Delta,-0.000317 (inactive)
same,log fold change Tl+ flux,R275C/beta4,-0.0261 (inactive)
same,log fold change Tl+ flux,R275C/Slo1WT/beta2,0.0366 (inactive)
O=C1[C@H](CC[C@H](O)c2ccc(F)cc2)[C@@H](c2ccc(O)cc2)N1c1ccc(F)cc1,parasite load remaining,[12],62.8% (inactive)
same,viability,[12],65.3%
same,fluorescence ratio,[9],0.97 (inactive)
same,mean signal,[10],228 (inactive)
same,log fold change Tl+ flux,F380Y/beta1,0.33 (active)
same,log fold change Tl+ flux,F380Y/beta4,0.106 (active)
same,log fold change Tl+ flux,R275C,-0.0195 (inactive)
same,log fold change Tl+ flux,R275C/beta1,0.416 (active)
same,log fold change Tl+ flux,R275C/beta2Delta,0.12 (active)
same,log fold change Tl+ flux,R275C/beta4,0.207 (active)
same,log fold change Tl+ flux,R275C/Slo1WT/beta2,0.0256 (inactive)
CC(C)C1CCC(C(=O)N[C@H](Cc2ccccc2)C(=O)O)CC1 (stereo not given in full),parasite load remaining,[12],83.5% (inactive) and 55.1% (inactive)
same,viability,[12],68.8% and 167%
same,fluorescence ratio,[9],1.01 (inactive)
same,mean signal,[10],221 (inactive)
same,z-score,[11],-0.11 (inactive)
same,log fold change Tl+ flux,F380Y/beta1,0.0965 (inactive)
same,log fold change Tl+ flux,F380Y/beta4,0.075 (inactive)
same,log fold change Tl+ flux,R275C,-0.00833 (inactive)
same,log fold change Tl+ flux,R275C/beta1,0.0383 (inactive)
same,log fold change Tl+ flux,R275C/beta2Delta,0.0438 (inactive)
same,log fold change Tl+ flux,R275C/beta4,0.0835 (active)
same,log fold change Tl+ flux,R275C/Slo1WT/beta2,0.0201 (inactive)
